The record followed here is PubChem BioAssay.

The nature of test [1]: yeast TOR pathway RPL19A-GFP modulators, primary screen, cell-based, S. cerevisiae, multiplex flow cytometry (AID 1862; in the data active = percent of DMSO control GFP below about 86%;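 also: lower values mimic rapamycin by blocking the RPL19A rise seen in DMSO cells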). Conditions: S. cerevisiae RPL19A-GFP strain, flow cytometry fluorescence, 3 h; at 10 µM; stronger effect = lower value.
The nature of test [2]: modulators of MEP2-GFP levels in yeast, primary screen, S. cerevisiae, multiplex flow cytometry (AID 1867;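 active = GFP response, as percent of the DMSO control, above the screen-wide mean plus 3 SD, about 139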;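 also: median GFP channel fluorescence of barcode-gated MEP2-GFP cells measured by flow cytometry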). As to conditions: S. cerevisiae MEP2-GFP strain, 3 h, at 10 µM, stronger effect = higher value, 100% means same as DMSO wells.
A short description of test [3]: modulators of CIT2-GFP expression in yeast, primary screen, S. cerevisiae, GFP fusion, multiplex flow cytometry (AID 1870;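 active = percent response above a set limit, the screen-wide mean plus 3 SD, cut at about 130% in these data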;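 also: barcoded CIT2-GFP strain pooled with four other GFP strains with rapamycin as positive control; median GFP fluorescence per well over plate mean of DMSO wells so 100% = DMSO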). Conditions: 3 h, at 10 µM, stronger effect = higher value.
The nature of test [4]: modulators of LAP4-GFP expression in yeast, primary screen, S. cerevisiae, multiplex flow cytometry (AID 1873;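 active = GFP signal, as percent of the solvent control, above the screen mean plus 3 SD, about 149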). As to conditions: 3 h, at 10 µM, stronger effect = higher value.
Test [5] can be described thus: modulators of AGP1-GFP expression in yeast TOR pathway, primary screen, cell-based, multiplex flow cytometry, S. cerevisiae (AID 1887;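 active = GFP signal above the screen-wide mean plus 3 SD, that is over about 124.5% of the solvent control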;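 also: AGP1-GFP fusion strain of S. cerevisiae within a five-strain barcoded multiplex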). Conditions: 3 h, at 10 µM, stronger effect = higher value.
Test [6] can be described thus: inhibitors of CD8+ T cell-vesicle binding, pilot screen, LFA-1/ICAM-1 modulator project, MLPCN validation set, flow cytometry (AID 2523;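 active = response below a set limit, under 55% cells CD8-positive and vesicle-bound, and CD8 cells' 90th-percentile brightness under 279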;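 as to vesicle binding response: mean PE anti-B7-1 fluorescence of CD8+ cells relative to row control; 100% = QL9-loaded vesicles with DMSO vehicle in the same plate row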). As to conditions: 2C mouse CD8+ T cells, at 7 µM, stronger effect = lower value; double positive events: measured here: CD8+/vesicle+ event percentage.
The target of test [7] is Integrin beta-1 (Homo sapiens) + Integrin alpha-4 (Homo sapiens) (UniProt P13612+P05556). The experiment in a line: inhibition of HUTS-21 binding to VLA-4, pilot screen, VLA-4 allosteric modulator project, U937 cells, HUTS-21 mAb, flow cytometry, validation set (AID 2674;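 active = inhibition above 50%, about 3 SD of the validation set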;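 also: antibody binding induced by the VLA-4 ligand LDV present at three times its Kd; 0% = LDV ligand with antibody and no compound and 100% = antibody without LDV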). As to conditions: HUTS-21 LIBS mAb binding, at 6.7 µM, stronger effect = higher value, binding induced by LDV ligand.
Chain of Integrin beta-1 (Homo sapiens) + Integrin alpha-4 (Homo sapiens) (P05556 whole entry, looked up): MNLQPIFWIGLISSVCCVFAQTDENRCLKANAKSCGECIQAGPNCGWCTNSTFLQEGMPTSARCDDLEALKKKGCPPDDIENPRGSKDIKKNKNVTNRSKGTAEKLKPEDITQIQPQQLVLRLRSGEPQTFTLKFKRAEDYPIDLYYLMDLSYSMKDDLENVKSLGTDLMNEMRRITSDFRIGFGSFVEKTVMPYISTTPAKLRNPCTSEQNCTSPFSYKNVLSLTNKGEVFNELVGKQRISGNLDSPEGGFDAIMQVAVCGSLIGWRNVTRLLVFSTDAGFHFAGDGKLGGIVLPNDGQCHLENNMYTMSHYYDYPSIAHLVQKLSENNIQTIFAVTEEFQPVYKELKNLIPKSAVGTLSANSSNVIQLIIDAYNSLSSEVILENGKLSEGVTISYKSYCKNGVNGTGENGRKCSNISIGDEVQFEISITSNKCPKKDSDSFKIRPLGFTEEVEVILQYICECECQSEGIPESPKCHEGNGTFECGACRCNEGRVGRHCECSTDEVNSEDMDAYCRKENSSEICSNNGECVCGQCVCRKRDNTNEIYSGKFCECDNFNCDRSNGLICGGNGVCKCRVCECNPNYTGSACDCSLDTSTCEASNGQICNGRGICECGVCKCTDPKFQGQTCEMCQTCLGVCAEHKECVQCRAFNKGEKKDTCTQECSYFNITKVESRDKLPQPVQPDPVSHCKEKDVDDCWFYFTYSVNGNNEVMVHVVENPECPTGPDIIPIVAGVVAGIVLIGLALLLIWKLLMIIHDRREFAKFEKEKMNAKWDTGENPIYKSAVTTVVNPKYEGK
Chain of Integrin beta-1 (Homo sapiens) + Integrin alpha-4 (Homo sapiens) (P13612 whole entry, looked up): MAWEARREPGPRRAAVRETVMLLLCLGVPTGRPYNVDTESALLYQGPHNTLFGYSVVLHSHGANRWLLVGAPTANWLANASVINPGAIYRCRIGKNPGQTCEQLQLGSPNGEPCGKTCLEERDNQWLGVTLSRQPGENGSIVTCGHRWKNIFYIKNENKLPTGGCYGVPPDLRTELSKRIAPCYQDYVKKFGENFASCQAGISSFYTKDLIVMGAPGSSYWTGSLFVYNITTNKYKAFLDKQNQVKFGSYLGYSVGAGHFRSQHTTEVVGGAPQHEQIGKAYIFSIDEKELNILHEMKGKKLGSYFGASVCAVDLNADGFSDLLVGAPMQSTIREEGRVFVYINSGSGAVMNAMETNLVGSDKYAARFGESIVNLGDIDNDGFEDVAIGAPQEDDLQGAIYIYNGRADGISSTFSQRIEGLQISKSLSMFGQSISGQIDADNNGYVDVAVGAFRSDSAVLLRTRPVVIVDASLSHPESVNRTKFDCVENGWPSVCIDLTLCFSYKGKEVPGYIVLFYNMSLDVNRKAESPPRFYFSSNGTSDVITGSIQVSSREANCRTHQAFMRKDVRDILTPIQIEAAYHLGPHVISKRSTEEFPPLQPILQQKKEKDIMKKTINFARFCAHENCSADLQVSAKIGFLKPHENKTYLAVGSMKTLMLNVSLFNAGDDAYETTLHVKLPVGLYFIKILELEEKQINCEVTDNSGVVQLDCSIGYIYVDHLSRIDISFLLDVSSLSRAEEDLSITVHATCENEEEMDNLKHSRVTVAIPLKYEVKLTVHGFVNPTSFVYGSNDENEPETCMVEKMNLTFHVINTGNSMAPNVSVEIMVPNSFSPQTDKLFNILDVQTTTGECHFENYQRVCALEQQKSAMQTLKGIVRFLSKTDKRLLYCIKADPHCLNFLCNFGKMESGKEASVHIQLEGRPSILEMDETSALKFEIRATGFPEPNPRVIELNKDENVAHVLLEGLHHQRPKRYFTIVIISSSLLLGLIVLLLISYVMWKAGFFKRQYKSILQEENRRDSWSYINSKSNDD

A short description of test [8]: superoxide lowering in aged yeast cells, pilot screen, validation compound set (AID 2706;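 active = superoxide response below 65% of plate, a cut near 3 SD across the whole screen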;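 also: yeast exposed to compound for one week at 30 degrees C before staining; 100% = mean of all compound wells on the same plate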). As to conditions: S. cerevisiae aging, superoxide DHE fluorescence; at 10 µM; stronger effect = lower value.
The target in test [9] is Beta-adrenergic receptor kinase 1 (Homo sapiens) (UniProt P25098). The experiment in a line: GRK2 binders displacing RNA aptamer, biochemical, validation, human GRK2, bead flow cytometry (AID 488806;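 active = aptamer binding inhibition above 30%, about 3 SD of noise from non-fluorescent compounds; inactive = inhibition at or below 30%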). Conditions: bead-bound GRK2, FAM-aptamer displacement, at 10 µM, stronger effect = higher value.
Chain of Beta-adrenergic receptor kinase 1 (Homo sapiens) (P25098 whole entry, looked up): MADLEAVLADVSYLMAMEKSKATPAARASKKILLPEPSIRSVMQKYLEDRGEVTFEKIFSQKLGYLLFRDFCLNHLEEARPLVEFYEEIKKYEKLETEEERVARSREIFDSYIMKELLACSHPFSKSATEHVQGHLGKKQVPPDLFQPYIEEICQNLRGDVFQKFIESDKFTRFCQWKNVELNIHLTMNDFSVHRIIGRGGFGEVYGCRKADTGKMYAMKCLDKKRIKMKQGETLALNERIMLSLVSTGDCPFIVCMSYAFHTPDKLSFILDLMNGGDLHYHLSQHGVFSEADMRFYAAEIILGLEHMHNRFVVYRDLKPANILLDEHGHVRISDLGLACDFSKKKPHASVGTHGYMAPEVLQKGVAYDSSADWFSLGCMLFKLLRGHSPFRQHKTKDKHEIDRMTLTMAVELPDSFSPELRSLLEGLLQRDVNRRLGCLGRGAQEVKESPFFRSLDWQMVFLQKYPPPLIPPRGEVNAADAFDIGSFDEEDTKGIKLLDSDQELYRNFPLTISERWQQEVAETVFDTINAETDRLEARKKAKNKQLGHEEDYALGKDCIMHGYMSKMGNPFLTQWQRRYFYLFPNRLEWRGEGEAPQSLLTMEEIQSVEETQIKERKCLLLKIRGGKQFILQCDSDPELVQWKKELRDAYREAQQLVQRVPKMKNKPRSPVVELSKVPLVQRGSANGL
The target of test [10] is Beta-2 adrenergic receptor (Homo sapiens) (UniProt P07550). The experiment in a line: beta2AR agonists driving receptor internalization, pilot screen, cell-based, FAP fluorogen, flow cytometry, validation set (AID 504459;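 active = percent response above 42, roughly 3 SD of non-fluorescent test compounds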;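 also: agonist-driven loss of surface beta2AR via internalization measured by FAP dye flow cytometry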). Conditions: Am2.2-beta2AR cells, FAP surface receptor flow cytometry; at 10 µM; stronger effect = higher value.
Chain of Beta-2 adrenergic receptor (Homo sapiens) (P07550 whole entry, looked up): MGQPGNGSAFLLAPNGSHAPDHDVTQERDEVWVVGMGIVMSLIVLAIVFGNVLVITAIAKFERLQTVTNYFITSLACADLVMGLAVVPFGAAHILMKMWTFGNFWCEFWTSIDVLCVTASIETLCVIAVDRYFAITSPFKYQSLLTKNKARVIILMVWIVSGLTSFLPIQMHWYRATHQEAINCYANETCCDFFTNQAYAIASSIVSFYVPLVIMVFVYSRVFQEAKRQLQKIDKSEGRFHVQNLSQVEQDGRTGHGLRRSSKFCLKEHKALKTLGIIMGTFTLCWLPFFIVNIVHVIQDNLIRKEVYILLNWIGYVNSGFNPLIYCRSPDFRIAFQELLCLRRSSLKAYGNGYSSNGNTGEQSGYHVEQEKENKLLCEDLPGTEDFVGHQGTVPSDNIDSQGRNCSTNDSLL
For test [11], the target named is AP-2 complex subunit beta (Homo sapiens) (UniProt P63010). Put plainly: inhibitors of arrestin peptide binding to AP2, pilot screen, biochemical, validation set, GST-AP2 beads, flow cytometry (AID 504541;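 active = inhibition above 54%, about 3 SD of non-fluorescent compounds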;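 also: AP2 carries R879A mutation and is captured from E. coli lysate; bead-bound FITC arrestin peptide fluorescence measuring arrestin peptide binding to AP2; 0% = DMSO wells and 100% = excess unlabeled arrestin peptide control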). As to conditions: FITC arrestin peptide, at 10 µM, stronger effect = higher value, AP2 beta2 appendage fragment, R879A mutant.
Chain of AP-2 complex subunit beta (Homo sapiens) (P63010 whole entry, looked up, the tested form may be a part, one chain of several): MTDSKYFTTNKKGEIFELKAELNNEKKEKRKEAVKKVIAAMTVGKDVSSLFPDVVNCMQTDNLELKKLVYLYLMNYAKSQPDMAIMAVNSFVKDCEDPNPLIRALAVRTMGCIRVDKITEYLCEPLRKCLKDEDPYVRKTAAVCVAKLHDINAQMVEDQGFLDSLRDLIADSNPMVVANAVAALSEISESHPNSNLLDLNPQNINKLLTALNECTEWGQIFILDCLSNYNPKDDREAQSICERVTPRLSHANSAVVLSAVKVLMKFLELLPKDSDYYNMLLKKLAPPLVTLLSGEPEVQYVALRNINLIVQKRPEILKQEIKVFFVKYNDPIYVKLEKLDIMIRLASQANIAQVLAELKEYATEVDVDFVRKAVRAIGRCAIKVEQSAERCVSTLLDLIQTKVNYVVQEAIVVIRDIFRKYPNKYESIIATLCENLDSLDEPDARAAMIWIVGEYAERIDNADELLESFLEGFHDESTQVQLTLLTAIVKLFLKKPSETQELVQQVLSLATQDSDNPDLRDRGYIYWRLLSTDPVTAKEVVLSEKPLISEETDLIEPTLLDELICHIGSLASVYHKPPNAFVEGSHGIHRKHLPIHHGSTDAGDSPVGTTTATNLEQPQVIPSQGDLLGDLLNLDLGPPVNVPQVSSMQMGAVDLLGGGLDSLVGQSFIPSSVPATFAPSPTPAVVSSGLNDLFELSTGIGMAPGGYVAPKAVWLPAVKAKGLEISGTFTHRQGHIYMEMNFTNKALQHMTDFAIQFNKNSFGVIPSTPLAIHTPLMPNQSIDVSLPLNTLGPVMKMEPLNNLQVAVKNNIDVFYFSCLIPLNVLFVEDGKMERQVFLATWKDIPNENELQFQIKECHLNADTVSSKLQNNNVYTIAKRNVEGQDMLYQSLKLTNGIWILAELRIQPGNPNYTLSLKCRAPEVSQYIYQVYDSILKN
Test [12] can be described thus: yeast V-ATPase proton transport modulators, S. cerevisiae, pHLuorin, HTS validation (AID 504600; in the data active = response above about 15%;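 also: plate controls were DMSO for no effect and reference compound for full effect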). As to conditions: S. cerevisiae pHLuorin cytosolic pH, at 10 µM, stronger effect = higher value.
Test [13] relates to anti-desmoglein-3 scFv antibody binding to human DSG3. The experiment in a line: inhibitors of anti-DSG3 scFv binding to DSG3, pilot screen, biochemical, validation compound set, bead-based, flow cytometry (AID 588368;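 active = binding below the plate cutoff, the plate median minus 3 SD, with a reading above zero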;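 also: signal is the median channel fluorescence of bead-bound GFP antibody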). As to conditions: Protein G beads, DSG3-Fc, scFv-GFP binding, at 10 µM, stronger effect = lower value.
The nature of test [14]: inhibitors of fungal efflux pumps CDR1, CDR2, MDR1, pilot screen, validation compound set, multiplex, phenotypic (AID 588506;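 active = efflux inhibition above 0.42, the validation set average plus 4 SD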;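 also: Nile Red retained in cells so higher fluorescence means more efflux inhibition; 0 = negative control wells and 1 = enniatin B 25 µM full block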). Conditions: S. cerevisiae pump-expressing triplex, Nile Red efflux flow cytometry; at 10 µM; stronger effect = higher value; the pumps come from Candida albicans.
Test [15] concerns the target ATP-binding cassette sub-family B member 6 (Homo sapiens) (UniProt Q9NP58). The experiment in a line: ABCB6 transporter inhibitors, pilot screen, K562-ABCB6 cells, flow cytometry, validation set (AID 588550).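 Also: 0% = DMSO wells and 100% = benzethonium chloride 70 µM positive control.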 As to conditions: K562-ABCB6 porphyrin accumulation, 1 h, at 10 µM, stronger effect = higher value.
The nature of test [16]: promoters of myeloid differentiation in arrested cells, primary screen, cell-based, GFP/MAC1 double positive, flow cytometry, validation set (AID 588685;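 active = differentiation response of at least 50%, scaled between solvent and reference control, from cells with both markers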;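 also: compound exposure lasts four days before antibody staining and flow analysis; 0% = DMSO wells and 100% = 5 µM fulvestrant positive control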). Conditions: ER-HoxA9 marrow cells, stronger effect = higher value, normalized: vehicle 0, fulvestrant 100.

Results filed as inconclusive are left out. Calls of active or inactive are those of the source.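 The calls were made as follows, unless noted: active = inhibition above the screen-wide mean plus 3 SD, about 51%; inactive = the rest.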

Chain of ATP-binding cassette sub-family B member 6 (Homo sapiens) (Q9NP58 whole entry, looked up): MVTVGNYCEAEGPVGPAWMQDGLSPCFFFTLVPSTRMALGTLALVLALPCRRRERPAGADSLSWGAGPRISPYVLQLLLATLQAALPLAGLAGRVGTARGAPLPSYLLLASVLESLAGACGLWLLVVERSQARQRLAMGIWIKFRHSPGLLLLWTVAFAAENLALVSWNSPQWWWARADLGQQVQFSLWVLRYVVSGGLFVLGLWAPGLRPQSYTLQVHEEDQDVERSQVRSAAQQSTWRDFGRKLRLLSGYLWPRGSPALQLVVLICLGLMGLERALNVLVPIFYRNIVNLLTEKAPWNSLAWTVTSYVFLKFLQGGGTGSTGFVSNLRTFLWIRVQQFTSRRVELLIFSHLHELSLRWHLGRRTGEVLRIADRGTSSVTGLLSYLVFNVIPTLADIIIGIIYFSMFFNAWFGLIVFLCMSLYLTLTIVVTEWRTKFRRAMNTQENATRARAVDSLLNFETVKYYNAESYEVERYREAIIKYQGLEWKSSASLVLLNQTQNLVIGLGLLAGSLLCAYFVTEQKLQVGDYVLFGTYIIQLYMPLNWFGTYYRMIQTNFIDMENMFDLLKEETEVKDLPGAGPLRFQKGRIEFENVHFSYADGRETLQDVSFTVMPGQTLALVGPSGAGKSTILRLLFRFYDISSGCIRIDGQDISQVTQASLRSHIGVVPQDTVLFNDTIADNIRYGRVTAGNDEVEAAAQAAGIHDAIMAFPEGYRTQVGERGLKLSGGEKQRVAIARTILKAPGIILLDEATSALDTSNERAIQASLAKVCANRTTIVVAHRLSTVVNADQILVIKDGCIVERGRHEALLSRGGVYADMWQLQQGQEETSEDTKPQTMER

With `O=C(N/N=C\c1cc([N+](=O)[O-])ccc1N1CCOCC1)c1ccccn1`, the percent of DMSO control GFP in test [1] was 107% (inactive). The figures for the GFP response vs DMSO in [2] and in [4] were 102% (inactive) and 100% (inactive), respectively. Further, the percent response of DMSO control in [3] was 107% (inactive). In test [5], the GFP response, % of DMSO was 103% (inactive). For the same compound, the double positive events in test [6] worked out at 59.8%. Further, the vesicle binding response in test [6] was 142% (inactive). Also, the inhibition in [7] is -7.79% (inactive); in [11] it was 1.39% (inactive); in test [15], -1% (inactive). Besides, the superoxide response (% of plate) in test [8] is 104% (inactive). Moreover, the aptamer binding inhibition in test [9] is -2% (inactive). Also, the response was -1.25% (inactive) in [10] and 4.27% (inactive) in test [12]. Moreover, in [13], the binding (% of control) is 102% (inactive). For the same compound, the efflux inhibition (fraction of control) in [14] was 0.35 (inactive). Also, the differentiation response in [16] was -11.9% (inactive).

With `Cc1ccc2c(c1)c(C)cc(=O)n2CCC(=O)O`, the percent of DMSO control GFP in test [1] was 101% (inactive). For the same compound, the results for the GFP response vs DMSO in test [2] and in test [4] were 102% (inactive) and 116% (inactive), respectively. In test [3], the percent response of DMSO control is 98.6% (inactive). In addition, the GFP response, % of DMSO in test [5] was 102% (inactive). This compound also yielded a double positive events in test [6] of 61.6%. In addition, the vesicle binding response in [6] was 210% (inactive). The inhibition in test [7] is 13.2% (inactive); in test [11], 11.3% (inactive); in test [15] it was 3% (inactive). Besides, the superoxide response (% of plate) in test [8] was 97.2% (inactive). In addition, the aptamer binding inhibition in [9] is 17% (inactive). Also, the response in test [10] is 4.73% (inactive); in test [12] it was 1.4% (inactive). In test [13], the binding (% of control) was 101% (inactive). Moreover, in test [14], the efflux inhibition (fraction of control) is -0.24 (inactive). The differentiation response in test [16] is -20% (inactive).

For `COC1CCN(C(=O)c2ccc(OC3CCN(Cc4ccccn4)CC3)cc2)CC1`, the percent of DMSO control GFP in test [1] is 104% (inactive). The results for the GFP response vs DMSO in test [2] and in test [4] were 109% (inactive) and 114% (inactive), respectively. In [3], the percent response of DMSO control is 104% (inactive). The GFP response, % of DMSO in [5] was 110% (inactive). For the same compound, in test [6], the double positive events was 65%. In addition, in [6], the vesicle binding response is 133% (inactive). Moreover, the inhibition in [7] was 9.13% (inactive); in test [11], 26.3% (inactive); in test [15] it was 8% (inactive). Besides, the superoxide response (% of plate) in [8] was 89.2% (inactive). Moreover, in test [9], the aptamer binding inhibition is -2% (inactive). The response in test [10] was -2.71% (inactive); in test [12], -3.44% (inactive). Further, the binding (% of control) in [13] is 103% (inactive). The efflux inhibition (fraction of control) in test [14] was -0.17 (inactive). Also, the differentiation response in [16] was -2.4% (inactive).

Regarding `COC(=O)c1ccccc1NC(=O)NCc1ccccc1`, the percent of DMSO control GFP in test [1] was 96.3% (inactive). Further, the GFP response vs DMSO was 131% (inactive) in test [2] and 85.8% (inactive) in test [4]. For the same compound, the percent response of DMSO control in test [3] was 104% (inactive). In test [5], the GFP response, % of DMSO is 87.3% (inactive). Besides, the double positive events in test [6] is 63%. Moreover, in test [6], the vesicle binding response was 165% (inactive). The inhibition in [7] is -0.33% (inactive); in test [11] it was 0.05% (inactive); in [15], 15% (inactive). In addition, the superoxide response (% of plate) in test [8] was 99% (inactive). In [9], the aptamer binding inhibition is 6% (inactive). Moreover, the response in test [10] was -13.3% (inactive); in test [12], 1.35% (inactive). Moreover, the binding (% of control) in test [13] is 104% (inactive). In addition, the efflux inhibition (fraction of control) in [14] is -0.28 (inactive). Moreover, the differentiation response in [16] was 0% (inactive).
